# Results reported in the supplement of paper PMC10941209.
# System: Toxoplasma gondii RH 2F1 tachyzoites (intracellular in HFF)
# Test: parasite survival relative to DMSO control; higher = less antiparasitic activity, active = 20 or less
# Details: 1 µM; 72 h
# Procedure, shortened: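 Intracellular Toxoplasma gondii RH-2F1 tachyzoites, which express β-galactosidase, were grown in HFF cells (5 × 10^3 cells/well, 96-well plates) infected with 5 × 10^3 parasites in D2 medium for 3 h, then treated with compound at 1 μM for 72 h at 37°C in 5% CO2. Cells were lysed for 15 min, then CPRG was added and absorbance read at 570 nm after 30 min. Survival is the signal as a percentage of DMSO-treated infected controls, from 2 or more biological replicates.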
row,Compound,parasite survival
1,Cc1nc(-c2ccc(C3N(C)c4ccc(F)cc4C(=O)N3c3ccccc3)s2)cs1 (stereo not given),59.2% (inactive)
2,COC(=O)Nc1nc2cc(Sc3ccccc3)ccc2[nH]1,25.4% (inactive)
3,Oc1cc(-c2cccc3ccccc23)[nH]n1,55.1% (inactive)
4,O=c1[nH]c(=O)n(Cc2cccc(Oc3ccccc3)c2)cc1Nc1ccccc1,60.3% (inactive)
5,Nc1nc(O)c(Br)c(-c2cccc(Cl)c2)n1,63.8% (inactive)
6,CN(C)CC(=O)Nc1ccc2[nH]c(=O)c3ccccc3c2c1,55.3% (inactive)
7,C[C@H]1CC[C@]2(NC1)O[C@H]1C[C@H]3[C@@H]4CC[C@H]5C[C@@H](O)CC[C@]5(C)[C@H]4CC[C@]3(C)[C@H]1[C@@H]2C,41.1% (inactive)
8,NC1(C(=O)O)CCP(=O)(O)CC1 (stereo not given),77.4% (inactive)
9,CCCCN1C[C@H](O)[C@@H](O)[C@H](O)[C@H]1CO,61.5% (inactive)
10,Nc1nnc(-c2ccc(Cl)cc2)s1,59.9% (inactive)
11,NCc1ccc(S(N)(=O)=O)cc1,84.2% (inactive)
12,Cc1cc(CCCOc2c(C)cc(-c3noc(C(F)(F)F)n3)cc2C)on1,67.2% (inactive)
13,O=C(NC12CC3CC(CC(C3)C1)C2)c1cc2ccccc2[nH]1,14.7% (active)
14,c1cnc(NCc2ccc(CNc3ncccn3)cc2)nc1,71.1% (inactive)
15,Cc1cc(C)n2nc(C(=O)NS(=O)(=O)c3c(C)cccc3OC(F)(F)F)nc2n1,45.7% (inactive)
16,CC(C)Oc1cccc(NC(=O)c2ccccc2C(F)(F)F)c1,74.1% (inactive)
17,O=C1NC(=S)N/C1=C\c1cc(Br)cc(Br)c1O,71.6% (inactive)
18,O=C(O)C[C@H]1CC[C@H](c2ccc(-c3ccc(Nc4ccc(C(F)(F)F)nc4)cn3)cc2)CC1,42.6% (inactive)
19,CC(=O)O[C@H]1C[C@@]2(C)[C@@H](C[C@@H](O)[C@H]3[C@@]4(C)CC[C@@H](O)[C@@H](C)[C@@H]4CC[C@@]32C)/C1=C(\CCC=C(C)C)C(=O)O,48.4% (inactive)
20,c1cc(CN2CCCNCCNCCCNCC2)ccc1CN1CCCNCCNCCCNCC1,91.5% (inactive)

row,Compound,parasite survival
1,CCc1cc(Cc2cnc(N)nc2N)cc2c1N(C)CCC2C (stereo not given),45.2% (inactive)
2,O=C(O)c1ccc(-c2ccc(O[C@H]3O[C@H](CO)[C@@H](O)[C@H](O)[C@@H]3O)cc2)cc1,46.4% (inactive)
3,OB1OCc2cc(Cl)ccc21,57.2% (inactive)
4,CCc1oc2ccccc2c1C(=O)c1ccc(O)cc1,29.1% (inactive)
5,COc1ccc(NC(=O)c2cc3ccccn3n2)cc1,44.5% (inactive)
6,C(=C\c1nc2ccccc2[nH]1)/c1ccc2c(c1)OCO2,22.1% (inactive)
7,CCCNc1ccc(S(=O)(=O)Nc2cc(C)on2)cc1,65.5% (inactive)
8,Fc1ccc2c(/C=C/c3nnn[nH]3)c[nH]c2c1,47.3% (inactive)
9,NCCCc1ccccc1C(=O)Nc1ncc([N+](=O)O)s1,47.9% (inactive)
10,Cc1ncc([N+](=O)[O-])n1CC(C)O (stereo not given),48.2% (inactive)
11,COc1cc(C2C3=C(CC(C)(C)CC3=O)Nc3ccccc3N2C(C)=O)ccc1OCc1ccccc1 (stereo not given),56.3% (inactive)
12,COc1ccc(C[C@@H](C)[C@@H](C)Cc2ccc(OC)c(OC)c2)cc1OC,77.7% (inactive)
13,CC[C@@]1(O)C(=O)OCc2c1cc1n(c2=O)Cc2cc3c([N+](=O)[O-])cccc3nc2-1,57.5% (inactive)
14,O=S(=O)(NCB(O)O)c1cc2c(Cl)ccc(Cl)c2s1,54.4% (inactive)
15,CC1(C)C[C@H]1C(=O)N/C(=C\CCCCSC[C@@H](N)C(=O)O)C(=O)O,94.5% (inactive)
16,COc1cc(NS(=O)(=O)c2ccc(C)cc2)c2ncccc2c1,2.97% (active)
17,CC#C[C@]1(O)CC[C@H]2[C@@H]3CCC4=CC(=O)CCC4=C3[C@@H](c3ccc(N(C)C)cc3)C[C@@]21C,45.7% (inactive)
18,CCOCc1nc2c(N)nc3ccccc3c2n1CC(C)(C)O,55.5% (inactive)
19,Cc1ccc(Oc2ccccc2-c2csc(N=C3NCCCN3)n2)c(C)c1,30.1% (inactive)
20,CC[N+]1(C/C2=C/CCCCCC2)CCC(NC(=O)C2c3cc(Cl)ccc3Oc3ccc(Cl)cc32)CC1 (stereo not given),59.8% (inactive)
